We go through eleven molecules from ChEMBL document CHEMBL1157539, “Thousands of chemical starting points for antimalarial lead identification” (Nature, 2010).

Molecules are shown by their SMILES.

Common to all, as to format: functional
The test system of assay [1] is Plasmodium falciparum. In words: GSK_TCMDC: Inhibition of Plasmodium falciparum 3D7 in whole red blood cells, using parasite LDH activity as an index of growth. Test compounds present at 2uM.
Assay [2] deals with Plasmodium falciparum. In words: GSK_TCMDC: Inhibition of Plasmodium falciparum Dd2 in whole red blood cells, using parasite LDH activity as an index of growth. Test compounds present at 2uM.
The next assay concerns HepG2. The assay is described as follows: GSK_TCMDC: Percent inhibition of human HepG2 cell line. Test compounds present at 10uM.

`CN(C)c1nc(NN=Cc2cc(Cl)ccc2O)nc(Nc2ccc(F)cc2)n1`: the Inhibition – broadly, how much of the control response was suppressed – is listed as 94% with Plasmodium falciparum [1], 46% in the assay on Plasmodium falciparum [2] and 32% in the assay with HepG2.
With `COC(=O)c1cc(C(O)CNC(C)CCc2cccc(F)c2)ccc1O.Cl` (stereo not drawn), the Inhibition amounted to 94% in the assay with Plasmodium falciparum [1], 77% in the assay on Plasmodium falciparum [2] and 38% with HepG2.
For the molecule `CCCN(CC)CCOC(=O)c1ccccc1`, the Inhibition is 99% with Plasmodium falciparum [1], 1% in the assay on Plasmodium falciparum [2] and 2% with HepG2.
For `Cc1nc(N)nc(N)c1CCCOc1ccc(Br)cc1`, in that order: 97%, 5% and 30%.
The matching figures for `Fc1cc(Cl)ccc1Nc1ccnc2cc(-c3ccc(CNCCN4CCOCC4)o3)ccc12`: 100%, 100% and 13%.
Take `CC(C)C[C@H](NC(=O)c1ccc(OCCN2CCOCC2)cc1)C(=O)N[C@H](/C=N/NC(=O)c1ccccc1)CCc1ccccc1`: the Inhibition is on record as 98% with Plasmodium falciparum [1], 90% with Plasmodium falciparum [2] and 17% in the assay with HepG2.
The matching figures for `COc1ccccc1C(=O)Nc1ccc(Nc2nc(C)cc(N3CCOCC3)n2)cc1`: 98%, 22% and 28%.
Consider `CCC(CC)C(CC(=O)NC(C)(C)CCc1ccccc1OC)Nc1ccc(C#N)c2ccccc12` (stereo not drawn), for which the figures for the Inhibition in the assay on Plasmodium falciparum [1], in the assay on Plasmodium falciparum [2] and in the assay on HepG2 were 93%, 91% and 9%, respectively.
In the case of `COC(=O)c1ccc(OCC(C)NCC(O)c2cccc(C(F)(F)F)c2)cc1.O=C(O)/C=C/C(=O)O` (stereo not drawn), the Inhibition turned out to be 94% in the assay on Plasmodium falciparum [1], 81% with Plasmodium falciparum [2] and 6% in the assay with HepG2.
For `FC(F)(F)c1ccc(-c2cncc(-c3ccc(C(F)(F)F)cc3)n2)cc1`, the Inhibition is on record as 98% with Plasmodium falciparum [1], 97% in the assay with Plasmodium falciparum [2] and 9% in the assay on HepG2.
The matching figures for `O=C(Nc1ccc(N2CCN(Cc3ccccc3Cl)CC2)cc1)c1ccc([N+](=O)[O-])o1`: 91%, 67% and 100%.
